Measurements as given in PubChem BioAssay AID624263 (National Center for Advancing Translational Sciences (NCATS), 2012).
About 820 (0.2%) of roughly 410,000 compounds were called active. Another 2% or so got no clear call; they are omitted. This excerpt belongs to a sample that is enriched for actives. Unmarked numbers belong to inactive results. Calls follow the shape of the dose curve; as a rule, active = well fitted activation curve with a large enough effect; inconclusive = small, poorly fitted or top-dose-only effect; inactive = flat fitted curve, though single readings scatter; cell line not stated here.

Experiment: A Quantitative High throughput Screen to Identify Chemical Modulators of PINK1 Expression; also: nearly all actives have a fitted effect of over 65% in size; as to activation (PINK1 increase): % of control where 0% means no effect
Settings: PINK1 immunofluorescence, high-content cytometry, 24 h; series mostly up to 76.6 µM; activation (PINK1 increase): at the top concentration
From the text: The overall goal of this project is to develop new tools for understanding and treating the mitochondrial basis for neurodegenerative disease such as Parkinson's disease (PD). The PINK1 campaign was developed from recent data pointing towards mitochondrial dysfunction as a major contributor to dopaminergic neuron loss. The discovery of PINK1/Parkin mediated mitophagy has highlighted the potential for mitochondrial quality control as a novel target for therapeutic intervention. […] A second aim of this project is the development of chemical probes to study the mechanics of mitochondrial quality control. As the PINK1/Parkin mitophagy pathway is a relative recent discovery, no specific chemical probes are available that modulate the process. Presently, only crude tools that cause nonspecific mitochondrial damage are available. To advance the understanding of mitophagy, specific, well characterized chemicals that target various steps of mitophagy regulation need to be developed. New chemical probes may have the ability to dynamically manipulate mitophagy in model organisms such as rodents and zebrafish, advancing our understanding of the process in development and disease. This HTS campaign seeks to discover an activator of PINK1 expression by modulation at the level of post-translational processing.
The PINK1 assay determines the amount and localization of PINK1 protein in a cell using a combination of immunofluorescence and cell staining. The goal of the assay is to determine small molecules that can increase the expression of Pink1 on or inside the cell's mitochondria (ideally without mitochondrial depolarization) using a stable cell line. Since PINK1 protein is rapidly degraded in un-perturbed cells, compounds that induce the enhancement of PINK1 protein expression are identified by determining PINK1 immunofluorescence in conjunction with a mitochondrial, cell, and nuclear marker post fixation. To facilitate rapid high content screening, the primary assay is run in a decision-based HTS mode where compound titration data collected by laser-scanning microplate cytometers is processed and only promising compound series are passed off for high content drill down.
1 Add cells to black, clear-bottom, low-base 1536-well plates 6 uL (250 cells/well)
2 Incubate in TC incubator (12 hours)
3 Pin compounds or DMSO controls 23 nL (5 concentrations per compound set)
4 Dispense CCCP to control columns
5 Incubate in TC incubator 24 hours
6 Aspirate media and fix cells (5 uL of fixative containing nuclear dye)
7 Incubate 15 minutes at RT
8 Wash in PBSTween (12 uL/well)
9 Wash in PBSTriton (12 uL/well)
10 Aspirate wash and add Blocking buffer (4 uL/well)
12 Aspirate block and add primary antibodies 3.5 (uL/well)
13 Incubate 12 hours at 10 degrees C
14 Wash in PBSTween-20 two times (12 uL/well)
15 Aspirate wash and add secondary antibodies (12 uL/well)
17 Wash in PBSTween (12 uL/well)
18 Wash in PBSTween with cell stain (12 uL/well)
19 Read plates on Acumen EX3 and determine Wells2Cells coordinates
Potency is read from the fitted curve at half-maximal effect.

| SMILES | Potency | activation (PINK1 increase) |
| --- | --- | --- |
| CCOc1ccc(-c2cc(C)[n+](CCN(CC)CC)c(-c3ccc(OCC)cc3)c2)cc1 | 15.8 µM (active) |  |
| CCc1nc2ccccc2c(=O)n1-c1cccc(OC)c1 |  | -3.42% [at 38.3 µM] |
| c1ccc(N2CC[C@@]3(CCCNC3)C2)nc1 |  | -0.11% |
| c1ccc(CN2CC[C@@]3(CCCNC3)C2)cc1 |  | -1.39% |
| COc1cccc(-c2ccc(O)c(CNC3CN4CCC3CC4)c2)n1 (centres undefined) |  | -0.604% |
| COc1cccc(N2C(=O)NC(=O)/C(=C\c3cn(C)c4ccccc34)C2=O)c1 | 39.8 µM (active) |  |
| COc1cc([C@@H]2c3cc4c(cc3[C@H](OC(C)=O)[C@H]3COC(=O)[C@H]23)OCO4)cc(OC)c1OC |  | 6.21% |
| N#Cc1c(Cl)c(Cl)c(Cl)c(C#N)c1Cl |  | 12.1% |
| Cn1cc(/C=C/c2nc3ccccc3c(=O)n2-c2ccccc2)c2ccccc21 |  | 3.72% |
